Assay results: PubChem BioAssay (Tox21)
Inconclusive results are not listed. Calls of active or inactive are those of the source. Unless noted, calls come from the whole dose curve; as a rule, active = well fitted curve in the direction sought with a large enough effect in the repeat runs; inconclusive = weak or mixed curves; inactive = no such curve, though single readings can be large; an effect the other way counts as inactive or inconclusive.

Legend:
[1] = qHTS assay to identify small molecule agonists of the hypoxia (HIF-1) signaling pathway - cell viability counter screen (AID 1224844; calls by dose curve; note: nearly all actives have a fitted effect of over 50% in size)
Procedure, shortened: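 Multiplexed with the HRE beta-lactamase assay, this viability read used CellTiter-Glo luminescence (30 min, RT) on HRE-bla ME-180 cells treated 17 hrs with compounds in 0.5% dialyzed FBS medium.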

[2] = qHTS assay to identify small molecule agonists of H2AX (AID 1224845; active = well fitted activation curve with a large enough effect in the signal ratio in the repeat runs, not every such curve was filed as active; the % refers to the signal ratio)
Procedure, shortened: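 Wild-type CHO-K1 cells, plated overnight, exposed 3hr at 37C to 15 concentrations (0.76% DMSO final). Lysed, then HTRF anti-pH2AX (S139) cryptate and anti-H2AX-d2 antibodies, 24 hr room temperature; 665/620 nm emission read.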

[3] = qHTS assay to identify small molecule agonists of the hypoxia (HIF-1) signaling pathway (AID 1224846; active = well fitted activation curve with a large enough effect in the signal ratio in the repeat runs, not every such curve was filed as active; the % refers to the signal ratio)
Procedure, shortened: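 Hypoxia-pathway activation was scored as increased beta-lactamase from an HRE-controlled reporter in ME-180 cells; plated at 2,000 cells per well with 0.5% dialyzed FBS, they were exposed 17 hrs to compounds and then given CCF4-AM.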

[4] = qHTS assay to identify small molecule agonists of H2AX - cell viability counter screen (AID 1224847; calls by dose curve; note: top concentration of the series differs between compounds; nearly all actives have a fitted effect of over 30% in size)
Procedure, shortened: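 CHO-K1 wt, 1000 cells/well, o/n 37C; cpds 15 conc, 3 h 37C, 0.76% DMSO; CellTiter-Glo, 30 min RT, luminescence.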

[5] = qHTS assay to identify small molecule antagonists of the estrogen related receptor (ERR) signaling pathway from Tox21 library (AID 1224848); note: nearly all actives have a fitted effect of over 50% in size; note: potency is the fitted concentration of half-maximal effect
Procedure, shortened: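 ERR reporter cell line (from NTP) seeded 2,000 cells/well, rested 6 h at 37 C/5% CO2, then pin-dosed with compounds in DMSO. After 18 h at 37 C, ONE-Glo added; luminescence read after 30 min at room temperature.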

[6] = qHTS assay to identify small molecule agonists of the estrogen related receptor (ERR) signaling pathway from Tox21 library (AID 1224849; calls by dose curve; note: nearly all actives have a fitted effect of over 15% in size); conditions: ERR reporter cell line, ONE-Glo luciferase, 18 h; at 92.4 µM (top of the series) unless noted
Procedure, shortened: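 Six hours post-seeding at 37 C/5% CO2, ERR cells receive DMSO-solubilised compounds; after 18 h at 37 C, ONE-Glo reagent is applied and luminescence recorded.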

[7] = qHTS RealTime-Glo MT Cell Viability Assay in HepG2 cells - 24 hour (AID 1224867); note: nearly all actives have a fitted effect of over 50% in size
Procedure, shortened: (§1)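 HepG2 suspension premixed with RealTime-Glo reagents is plated at 600 cells per well and left 5 h at 37 C/5% CO2. Compounds in DMSO then go in, and bioluminescence reflecting viable cell number is recorded over 40 h.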

[8] = qHTS RealTime-Glo MT Cell Viability Assay in HEK293 cells - 32 hour (AID 1224868); note: top concentration of the series differs between compounds; nearly all actives have a fitted effect of over 50% in size
Procedure, shortened: (§2)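 Reads taken at 0, 8, 16, 24, 32 and 40 h from the same wells. HEK293 cells (600/well) carried RealTime-Glo reagents from seeding, with compound added after a 5 h settle at 37 C.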

[9] = A CellTox Green Cytotoxicity Assay to monitor cytotoxicity in HEK293 cells - 0 hour (AID 1224869); note: nearly all actives have a fitted effect of over 50% in size
Procedure, shortened: (§3)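 Seeding of HEK293 cells together with cytotoxicity dye preceded a 5 h incubation at 37 C/5% CO2. Test compounds in DMSO were then added and fluorescence monitored across 40 h.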

[10] = qHTS RealTime-Glo MT Cell Viability Assay in HepG2 cells - 40 hour (AID 1224870); note: nearly all actives have a fitted effect of over 50% in size
Procedure, shortened: (§4)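 HepG2 cells (600/well) mixed with RealTime-Glo MT reagent, settled 5 h at 37 C/5% CO2 before compound addition. Nonlytic NanoLuc luminescence from viable-cell prosubstrate reduction read repeatedly during 40 h treatment at 37 C.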

[11] = A CellTox Green Cytotoxicity Assay to monitor cytotoxicity in HEK293 cells - 40 hour (AID 1224871); note: nearly all actives have a fitted effect of over 45% in size
Procedure, shortened: as §3

[12] = qHTS RealTime-Glo MT Cell Viability Assay in HEK293 cells - 16 hour (AID 1224872)
Procedure, shortened: as §2

[13] = qHTS RealTime-Glo MT Cell Viability Assay in HEK293 cells - 40 hour (AID 1224874); conditions: RealTime-Glo luminescence; max response: active compounds read low; note: nearly all actives have a fitted effect of over 50% in size
Procedure, shortened: (§5)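 Tox21 screen in HEK293 using RealTime-Glo MT chemistry, with cells and reagent co-dispensed. Luminescence proportional to viable cell number was captured at intervals during 40 h compound exposure at 37 C.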

[14] = A CellTox Green Cytotoxicity Assay to monitor cytotoxicity in HEK293 cells - 24 hour (AID 1224875); note: nearly all actives have a fitted effect of over 45% in size
Procedure, shortened: as §3

[15] = A CellTox Green Cytotoxicity Assay to monitor cytotoxicity in HepG2 cells - 16 hour (AID 1224876); note: nearly all actives have a fitted effect of over 45% in size
Procedure, shortened: (§6)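 Nonlytic assay: viable cells exclude the dye, so fluorescence scales with cell death. HepG2 at 600 cells/well, compounds added after 5 h, signal read across 40 h.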

[16] = qHTS RealTime-Glo MT Cell Viability Assay in HepG2 cells - 32 hour (AID 1224877); note: nearly all actives have a fitted effect of over 55% in size
Procedure, shortened: as §1

[17] = A CellTox Green Cytotoxicity Assay to monitor cytotoxicity in HepG2 cells - 24 hour (AID 1224878); note: nearly all actives have a fitted effect of over 45% in size
Procedure, shortened: as §6

[18] = A CellTox Green Cytotoxicity Assay to monitor cytotoxicity in HepG2 cells - 40 hour (AID 1224879); note: nearly all actives have a fitted effect of over 40% in size
Procedure, shortened: as §6

[19] = qHTS RealTime-Glo MT Cell Viability Assay in HEK293 cells - 0 hour (AID 1224880)
Procedure, shortened: as §5

[20] = qHTS RealTime-Glo MT Cell Viability Assay in HepG2 cells - 8 hour (AID 1224873); note: nearly all actives have a fitted effect of over 55% in size
Procedure, shortened: as §4
% is set by controls: 0 for no effect and ±100 for the full control effect.

O=C(OCc1ccccc1)C(=O)OCc1ccccc1
inactive: outcome [1] | outcome [2] | outcome [3] | Potency [4] | Potency [5] | activity change, positive = activation [6] 0.466% | outcome [7] | Potency [8] | outcome [9] | outcome [10] | Potency [11] | Potency [12] | max response [13] 1.62% | outcome [14] | outcome [15] | outcome [16] | outcome [17] | Potency [18] | Potency [19]

O=C(NCCN1CCOCC1)c1ccc(Cl)cc1
inactive: outcome [1] | outcome [2] | outcome [3] | Potency [4] | Potency [5] | activity change, positive = activation [6] 9.75% [at 42.5 µM] | outcome [7] | Potency [8] | outcome [9] | outcome [10] | Potency [11] | Potency [12] | max response [13] 5.6% | outcome [14] | outcome [15] | outcome [16] | outcome [17] | Potency [18] | Potency [19]

O=C(CS(=O)Cc1ccco1)NC/C=C\COc1cc(CN2CCCCC2)ccn1 (stereo unspecified)
inactive: outcome [1] | outcome [2] | outcome [3] | Potency [4] | Potency [5] | activity change, positive = activation [6] 7.25% [at 42.5 µM] | outcome [7] | Potency [8] | outcome [9] | outcome [10] | Potency [11] | max response [13] -0.682% | outcome [14] | outcome [15] | outcome [16] | outcome [17] | Potency [18] | Potency [19]

COc1cc(N)ccc1C
inactive: outcome [1] | outcome [2] | outcome [3] | Potency [4] | activity change, positive = activation [6] -31.2% | outcome [7] | Potency [8] | outcome [9] | outcome [10] | Potency [11] | outcome [20] | max response [13] 8.05% | outcome [15] | outcome [16] | outcome [17] | Potency [18]
active: Potency [5] 27 µM

C=C(C)C(=O)OCCOP(=O)(O)OCCOC(=O)C(=C)C
inactive: outcome [1] | outcome [2] | outcome [3] | Potency [4] | Potency [5] | activity change, positive = activation [6] 5.76% | outcome [7] | Potency [8] | outcome [9] | outcome [10] | Potency [11] | Potency [12] | outcome [20] | max response [13] -2.48% | outcome [14] | outcome [15] | outcome [16] | outcome [17] | Potency [18] | Potency [19]

CC/C=C\CC1=C(C)CCC1=O
inactive: outcome [1] | outcome [2] | outcome [3] | Potency [4] | Potency [5] | activity change, positive = activation [6] -10.1% | outcome [7] | Potency [8] | outcome [9] | outcome [10] | Potency [11] | outcome [20] | max response [13] 0.983% | outcome [14] | outcome [15] | outcome [16] | outcome [17] | Potency [18] | Potency [19]

CC(=O)/C=C/C1C(C)=CCC(C)C1(C)C (stereo unspecified)
inactive: outcome [1] | outcome [2] | outcome [3] | Potency [4] | Potency [5] | activity change, positive = activation [6] -6.15% | outcome [7] | Potency [8] | outcome [9] | outcome [10] | Potency [11] | Potency [12] | outcome [20] | max response [13] 1.21% | outcome [14] | outcome [15] | outcome [16] | outcome [17] | Potency [18] | Potency [19]

CCc1ccc(C=O)cc1
inactive: outcome [1] | outcome [2] | outcome [3] | Potency [4] | Potency [5] | activity change, positive = activation [6] 5.25% | outcome [7] | Potency [8] | outcome [9] | outcome [10] | Potency [11] | Potency [12] | outcome [20] | max response [13] -4.49% | outcome [14] | outcome [15] | outcome [16] | outcome [17] | Potency [18]

CN=C(NC#N)Nc1ccc(C2=NNC(=O)CC2C)cc1 (stereo unspecified)
inactive: outcome [1] | outcome [2] | outcome [3] | Potency [4] | Potency [5] | activity change, positive = activation [6] 5.55% [at 42.5 µM] | outcome [7] | Potency [8] | outcome [9] | outcome [10] | Potency [11] | Potency [12] | outcome [20] | max response [13] 11.7% | outcome [14] | outcome [15] | outcome [16] | outcome [17] | Potency [18] | Potency [19]

CC(C)(C)c1n[nH]c(=S)n(N)c1=O
inactive: outcome [1] | outcome [2] | outcome [3] | Potency [4] | Potency [5] | activity change, positive = activation [6] -1.28% | outcome [7] | Potency [8] | outcome [9] | outcome [10] | Potency [11] | Potency [12] | outcome [20] | max response [13] 2.54% | outcome [14] | outcome [15] | outcome [16] | outcome [17] | Potency [18] | Potency [19]

ClCCCl
inactive: outcome [1] | outcome [2] | outcome [3] | Potency [4] | Potency [5] | activity change, positive = activation [6] 12.2% | outcome [7] | Potency [8] | outcome [9] | outcome [10] | Potency [11] | outcome [20] | max response [13] -0.252% | outcome [15] | outcome [16] | outcome [17] | Potency [18] | Potency [19]

CC(COC(C)(C)C)OCCCO (stereo unspecified)
inactive: outcome [1] | outcome [2] | outcome [3] | Potency [4] | Potency [5] | activity change, positive = activation [6] 3.31% | outcome [7] | outcome [9] | outcome [10] | Potency [11] | Potency [12] | outcome [20] | outcome [14] | outcome [15] | outcome [16] | outcome [17] | Potency [18] | Potency [19]

COc1ccc(Br)c(C)c1
inactive: outcome [1] | outcome [2] | outcome [3] | Potency [4] | Potency [5] | activity change, positive = activation [6] -0.068% | outcome [7] | Potency [8] | outcome [9] | outcome [10] | Potency [11] | Potency [12] | outcome [20] | max response [13] 4.1% | outcome [15] | outcome [16] | outcome [17] | Potency [18] | Potency [19]
